Measured values from ChEMBL document CHEMBL4513141, “CO-ADD screening of NIH (USA) - Clinical Collection” (2021).
Potency and affinity values are given separately.

What follows are compounds tested on Staphylococcus aureus. Conditions: Concentration 20 uM; ASSAY_TEST Inhibition of Bacterial Growth; detection method Absorption (OD600); MEDIA CAMHB; plate type 384well; NBS; CORNING #3640; time 18 hr.
Work on Cc1ccc(Cl)c(Nc2ccccc2C(=O)[O-])c1Cl.O.[Na+] [MECLOFENAMATE SODIUM] yielded an Inhibition of 27.36%.
Work on C=C1/C(=C\C=C2/CCC[C@]3(C)[C@@H]([C@H](C)CCCC(C)(C)O)CC[C@@H]23)C[C@@H](O)C[C@@H]1O [CALCITRIOL] yielded an Inhibition of 3.12%.
Work on O=C(O)c1cccnc1 [NIACIN] yielded an Inhibition of 1.53%.
For O=c1c(-c2ccccc2)c1-c1ccccc1 [DIPHENCYPRONE], the Inhibition was -9.91%.
With NC(=O)N1c2ccccc2C=Cc2ccccc21 [CARBAMAZEPINE] the Inhibition was 10.71%.
In the case of NS(=O)(=O)c1cc(C(=O)O)c(NCc2ccco2)cc1Cl [FUROSEMIDE], the Inhibition is reported as 14.48%.
Cc1ccc(N(CC2=NCCN2)c2cccc(O)c2)cc1 [PHENTOLAMINE] gave an Inhibition of 2.09%.
For CC1CCN(CCCC(=O)c2ccc(F)cc2)CC1.Cl, the Inhibition was 4.4%.
CCOC(=O)C1=C(C)NC(C)=C(C(=O)OC)C1c1cccc([N+](=O)[O-])c1 (centres undefined) [NITRENDIPINE] gave an Inhibition of 11.21%.
In the case of Cc1ccc(S(=O)(=O)NC(=O)NN2CCCCCC2)cc1 [TOLAZAMIDE], the Inhibition is reported as 2.29%.
CC(C(=O)[O-])c1ccc(CC2CCCC2=O)cc1.[Na+] (centres undefined) [LOXOPROFEN SODIUM] gave an Inhibition of 9.06%.
CC(=O)SCC(Cc1ccccc1)C(=O)NCC(=O)OCc1ccccc1 (centres undefined) [RACECADOTRIL] showed an Inhibition of 11.13%.

What follows are compounds tested on Escherichia coli. Conditions: Concentration 20 uM; ASSAY_TEST Inhibition of Bacterial Growth; detection method Absorption (OD600); MEDIA CAMHB; plate type 384well; NBS; CORNING #3640; time 18 hr.
CN(C)C(=O)Oc1ccc[n+](C)c1.[Br-] [PYRIDOSTIGMINE BROMIDE] was tested, and the Inhibition was -0.78%.
With Nc1ccc(S(=O)(=O)c2ccc(N)cc2)cc1 [DAPSONE] the Inhibition was 0.96%.
In the case of Cc1ncc([N+](=O)[O-])n1CC(C)O (centres undefined) [SECNIDAZOLE], the Inhibition is reported as 5.99%.
In the case of CC1=C(/C=C/C(C)=C/C=C/C(C)=C/C(=O)O)C(C)(C)CCC1 [TRETINOIN], the Inhibition is reported as 7.4%.
For CNCCC=C1c2ccccc2CCc2ccccc21.Cl [NORTRIPTYLINE HYDROCHLORIDE], the Inhibition was 4.29%.
Work on COc1ccc(Cl)cc1C(=O)NCCc1ccc(S(=O)(=O)NC(=O)NC2CCCCC2)cc1 [GLYBURIDE] yielded an Inhibition of -12.57%.
For COc1ccc(-c2cc(=O)c3c(OC)c(OC)c(OC)c(OC)c3o2)cc1OC [NOBILETIN], the Inhibition was -1.7%.
CN1CCN(CCCN2c3ccccc3Sc3ccc(Cl)cc32)CC1.O=C(O)/C=C\C(=O)O.O=C(O)/C=C\C(=O)O [PROCHLORPERAZINE MALEATE] showed an Inhibition of 1.77%.
With Nc1nc2c(ncn2COC(CO)CO)c(=O)[nH]1 [GANCICLOVIR] the Inhibition was 0.63%.
C#C[C@]1(O)CC[C@H]2[C@@H]3CCc4cc(OC)ccc4[C@H]3CC[C@@]21C [MESTRANOL] was tested, and the Inhibition was -2.89%.
With NC(Cc1cc(I)c(Oc2ccc(O)c(I)c2)c(I)c1)C(=O)O (centres undefined) [RATHYRONINE] the Inhibition was 4.17%.
For CC(C)NCC(O)COc1ccc(COCCOC(C)C)cc1.CC(C)NCC(O)COc1ccc(COCCOC(C)C)cc1.O=C(O)/C=C/C(=O)O (centres undefined) [BISOPROLOL FUMARATE], the Inhibition was 1.99%.
With Nc1ncnc2c1ncn2[C@@H]1O[C@H](CO)[C@@H](O)[C@@H]1O [VIDARABINE] the Inhibition was 6.8%.
For CC(C)NCC(O)COc1ccc(CC(N)=O)cc1 (centres undefined) [ATENOLOL], the Inhibition was 2.4%.
With Cc1c(C(=O)NN2CCCCC2)nn(-c2ccc(Cl)cc2Cl)c1-c1ccc(I)cc1 the Inhibition was 1.46%.
With CC(=O)OCC(=O)C12OC3(CCCC3)OC1CC1C3CCC4=CC(=O)C=CC4(C)C3(F)C(O)CC12C (centres undefined) the Inhibition was 7.38%.
With COc1ccc(OC)c(C(O)CNC(=O)CN)c1.Cl (centres undefined) [MIDODRINE HYDROCHLORIDE] the Inhibition was 4.77%.
Compound CCC(=O)[N-]S(=O)(=O)c1ccc(-c2c(-c3ccccc3)noc2C)cc1.[Na+] [PARECOXIB SODIUM] has an Inhibition of 6.4%.
CN(C)CCCN1c2ccccc2CCc2ccc(Cl)cc21.Cl [CLOMIPRAMINE HYDROCHLORIDE] was tested, and the Inhibition was 7.04%.
For Cc1cn([C@H]2C=C[C@@H](CO)O2)c(=O)[nH]c1=O [STAVUDINE], the Inhibition was 4.38%.
Compound Sc1ncnc2nc[nH]c12 [MERCAPTOPURINE ANHYDROUS] has an Inhibition of 6.85%.
For c1ccc2[nH]c(-c3cscn3)nc2c1 [THIABENDAZOLE], the Inhibition was 1.68%.
For O=C(O[C@H]1[C@H](Oc2ccccc2COC(=O)C2(O)C=CCCC2=O)O[C@H](CO)[C@@H](O)[C@@H]1O)c1ccccc1 (some centres undefined) [TREMULACIN], the Inhibition was 0.23%.
CC1=Nc2ccc(Cl)cc2S(=O)(=O)N1 [DIAZOXIDE] showed an Inhibition of 5.75%.
Work on CC(COc1ccccc1)NC(C)C(O)c1ccc(O)cc1.Cl (centres undefined) [ISOXSUPRINE HYDROCHLORIDE] yielded an Inhibition of -2.1%.
With Cc1ccc(Cl)c(Nc2ccccc2C(=O)[O-])c1Cl.O.[Na+] [MECLOFENAMATE SODIUM] the Inhibition was 2.5%.
With C=C1/C(=C\C=C2/CCC[C@]3(C)[C@@H]([C@H](C)CCCC(C)(C)O)CC[C@@H]23)C[C@@H](O)C[C@@H]1O [CALCITRIOL] the Inhibition was 7.51%.
With O=C(O)c1cccnc1 [NIACIN] the Inhibition was -3.09%.
O=c1c(-c2ccccc2)c1-c1ccccc1 [DIPHENCYPRONE] showed an Inhibition of 6.71%.
Compound NC(=O)N1c2ccccc2C=Cc2ccccc21 [CARBAMAZEPINE] has an Inhibition of -3.33%.
NS(=O)(=O)c1cc(C(=O)O)c(NCc2ccco2)cc1Cl [FUROSEMIDE] was tested, and the Inhibition was -0.33%.
For Cc1ccc(N(CC2=NCCN2)c2cccc(O)c2)cc1 [PHENTOLAMINE], the Inhibition was -2.29%.
CC1CCN(CCCC(=O)c2ccc(F)cc2)CC1.Cl gave an Inhibition of 6.76%.
With CCOC(=O)C1=C(C)NC(C)=C(C(=O)OC)C1c1cccc([N+](=O)[O-])c1 (centres undefined) [NITRENDIPINE] the Inhibition was -2.58%.
Cc1ccc(S(=O)(=O)NC(=O)NN2CCCCCC2)cc1 [TOLAZAMIDE] showed an Inhibition of -1.66%.
In the case of CC(C(=O)[O-])c1ccc(CC2CCCC2=O)cc1.[Na+] (centres undefined) [LOXOPROFEN SODIUM], the Inhibition is reported as -0.84%.
CC(=O)SCC(Cc1ccccc1)C(=O)NCC(=O)OCc1ccccc1 (centres undefined) [RACECADOTRIL] gave an Inhibition of -5.63%.
